Experimental data as given in PubChem BioAssay AID445 (National Center for Advancing Translational Sciences (NCATS), 2006).
Hit rate of the full screen: of about 110,000 compounds, about 40 (0.04%) were called active. Where a call stands in place of a potency, no number is given. Another 22% or so got no clear call; they are omitted. Calls follow the shape of the dose curve; as a rule, active = well fitted curve in the direction sought with a large enough effect in the signal ratio (not every such curve was filed as active); inconclusive = small, poorly fitted or top-dose-only effect, or a change in a side signal; inactive = flat fitted curve, though single readings scatter; the % refers to the signal ratio. The full list was thinned out, with actives kept by preference.

Experiment: IkB Signaling
Details: ABC-DLBCL IkBa-CBG/CBR dual luciferase ratio, 4 h; series mostly up to 57.1 µM
From the text: NIH Molecular Libraries Screening Centers Network [MLSCN]
NIH Chemical Genomics Center [NCGC]
Nuclear factor kappa-B (NF-kappa-B) plays an important role in normal B cell development and survival. Diffuse large B cell lymphoma (DLBCL) is the most commonly observed type of non-Hodgkin's lymphoma. Gene expression analysis has identified an activated B cell-like subtype of DLBCL (ABC-DLBCL) which expresses known NF-kappa-B target genes. […] However, targets upstream of IKK have been largely unexplored and so nodes upstream of IKK in the NF-kappa-B pathway remain untested due to the lack of chemical probes.
A cell-sensor assay for I-kappa-B-alpha stabilization was developed with NIH investigator Dr. R. Eric Davis in Dr. Louis M. Staudt's laboratory. The assay uses green (CBG68) and red (CBR) emitting beetle luciferases [Chroma-Glo(TM) developed by Promega Corp.] where the green luciferase is fused to I-kappa-B-alpha and the red luciferase is present in its native state. Both luciferase genes are stably present in the OCI-Ly3 human ABC DLBCL cell line, but their expression is under the control of tetracycline-inducible promoters. Following the addition of doxycycline to induce expression of the luciferases, the green luminescence in control cultures rises only slowly because the CBG fusion partner I-kappa-B-alpha is targeted by IKK activity for rapid degradation. In contrast, green luminescence rises rapidly in the presence of proteasome inhibitors or IKK inhibitors. The rise in red luminescence of CBR is not affected by proteasome or IKK inhibitors, and serves as normalization for cell number and nonspecific effects. Compounds were screened as a concentration-titration series that ranged from 57 uM to 0.7 nM.
NCGC Assay Protocol Summary:
Cells were seeded in 1536-well plates at 5000 cells/3ul in IMDM medium containing 0.5% FBS, w/o phenol red, L-glutamine, 25 mM HEPES, 3 mg/ml sodium bicarbonate. After centrifugation for 1 min. at 1000 rpm, 23 nl of compounds or DMSO were delivered to each well using a pin tool. Then 1ul 80ng/ml doxycycline was dispensed into white solid 1536-well plates and the plates were incubated at 37C/5% C02 in a cell incubator for 4 hrs. Then 4 ul Chroma-Glo luminescent substrate mix (Promega) was added to each well. The plate was incubated at R.T. for 10-15 min. The plates were measured on a ViewLux plate reader for green luminescence (540/20 nm filter) and red luminescence (618/8 nm filter). The green and red luminescent signals were corrected for red and green luminescence filter overlap using previously determined filter calibration constants (determined using the procedure outlined in the Promega Technical Manual). The %Activity was determined from the ratio of corrected green/red luminescent values. Green luminescent and ratio %Activity was determined by normalizing to the difference in signal between basal cells (0% Activity) and cells incubated with 10 uM of the proteasome inhibitor MG-132 (100% Activity). Red luminescent %Activity was normalized to the difference between red luminesence in basal cells (0%Activity) and zero luminescence (-100% Activity).
Concentration-response curves were fitted to the signals arising from the green luminescence (I-kappa-B-alpha-luciferase fusion; IkB-luc) and the red luminescence (unfused luciferase; luc) as well as the calculated ratio. The concentration-effect curves were then classified based on curve quality (r2), response magnitude and degree of measured activity. Compounds were then categorized based on their concentration-response curves for all three datasets (Ikb-luc, luc and ratio).
Keywords: IKK, I-kappa-B, IkB, IkBa, cytotoxicity, luminescence, MLSMR, MLSCN, NIH Roadmap, qHTS, NCGC
Potency is read from the fitted curve at half-maximal effect.

Compound | Potency
Cc1c(-c2nc(-c3ccc4c(c3)OCO4)no2)nnn1-c1ccc(Br)cc1F | inactive
Cc1cc(C)c2oc(C(=O)Nc3ccc(S(=O)(=O)N4CCCCCC4)cc3)cc(=O)c2c1 | inactive
CSc1cccc(NC(=O)CN2C(=O)CCc3cc(S(=O)(=O)N4CCCCC4)ccc32)c1 | inactive
CCN(CC)c1ccc(NS(=O)(=O)c2cc(-c3cc(C)no3)ccc2C)c(C)c1 | inactive
O=C(Nc1ccc(-c2nc3cc(NC(=O)c4ccccc4Cl)ccc3o2)cc1)c1ccccc1Cl | inactive
COc1ccc(C2NC(=O)N(C)C3=C2C(=O)N(c2ccc(C(=O)O)cc2)C3)cc1 (configuration not stated) | inactive
Cc1ccc(-c2cnc(C3CC3)o2)cc1S(=O)(=O)Nc1cccc(C)c1C | inactive
COc1ccccc1-c1noc(-c2ccc(NCc3ccccc3)c([N+](=O)[O-])c2)n1 | inactive
Cc1ccccc1CN1CCC(CNC(=O)c2c(C)oc3ncnc(N4CCCCC4)c23)CC1 | inactive
CC(C)c1ccc(NC(=O)Cn2c3ncccc3c(=O)n2-c2ccccc2)cc1 | inactive
CCOc1ccc(-c2cc3nc(C4CCN(C(=O)OC(C)(C)C)CC4)c(C(=O)Nc4ccc(C(=O)OC)cc4)cn3n2)cc1 | inactive
COc1ccc(-c2nc3c4ccccc4n(CC(=O)Nc4ccc(C(C)=O)cc4)c(=O)n3n2)cc1 | inactive
CCOc1cc(CNC(=O)c2sc3ncnc(N(C)C4CCCCC4)c3c2C)ccc1OC | inactive
COc1ccc(CNc2nc(-c3ccccc3)nn2C(=O)c2ccccc2OC)cc1 | inactive
Cc1cc(OC(C)C(=O)Nc2sc3c(c2C(N)=O)CCCC3)ccc1Cl (configuration not stated) | inactive
Cc1cccc(NC(=O)CSc2nc(-c3ccco3)cc(C(F)(F)F)n2)c1C | inactive
CN(C)CCN(Cc1ccccc1)S(=O)(=O)c1csc(C(N)=O)c1 | inactive
Cc1cc(C)cc(NS(=O)(=O)c2ccc(-c3cc(C)no3)s2)c1 | inactive
CCCCNC(=O)c1ccc2c(c1)NC(=O)C(C(C)C)N2 (configuration not stated) | inactive
COC(=O)c1ccc(NC(=O)CCc2c(C)nn(-c3ccc(N4CCCC4)nn3)c2C)cc1 | inactive
CCn1cc(C(=O)N(C)Cc2ccccc2)c(=O)c2cc(S(=O)(=O)N3CCCCCC3)ccc21 | inactive
COc1ccc(N2CCN(C(=O)c3ccc4c(Cl)c5c(nc4c3)CCCC5)CC2)cc1 | inactive
CCC1=Nc2cc(C(=O)NCCCOC(C)C)ccc2Sc2ccc(C)cc21 | inactive
CCOC(=O)c1ccc(NC(=O)c2c(NCc3cccc(OC)c3)sc3c2CCC3)cc1 | inactive
Cc1cccc(Cc2c(C)nc3nc(SCc4ccccc4Cl)nn3c2C)c1 | inactive

Compound | Potency
O=C1C(c2[nH]c3ccccc3c2O)=Nc2ccccc21 | 2510 nM (active)
CCS(=O)(=O)c1nc(S(=O)(=O)c2ccc(C)cc2)c(NCc2ccc(Cl)cc2)s1 | inactive
COc1ccc(-c2nn3c(-c4ccc(OC)cc4)nnc3c3ccccc23)cc1 | inactive
CCCCN(CC)CCCNC(=O)c1nn(C)c2c1CSc1ccccc1-2 | inactive
CCCOC(=O)Cc1c(O)c2ccccc2[nH]c1=O | inactive
COC(=O)C1=C(c2ccccc2)c2ccccc2S(=O)(=O)N1CC(=O)Nc1ccccc1C(F)(F)F | inactive
O=C(NC1CC(=O)N(c2ccc(F)cc2)C1)c1cccs1 (configuration not stated) | inactive
Cc1ccc(-c2nn(CCC(=O)Nc3ccc(OC(F)(F)F)cc3)c(=O)c3ccccc23)cc1 | inactive
CCC(=O)N1CCc2cc(S(=O)(=O)NC(Cc3ccccc3)C(=O)NCc3ccccc3)ccc21 (configuration not stated) | inactive
COC(=O)c1cc2occc2n1Cc1nc(-c2ccccc2C)oc1C | inactive
O=C(CCc1nc(CN2CCN(S(=O)(=O)c3ccc(Cl)cc3)CC2)no1)N1CCCCC1 | inactive
COc1cc(NC(=O)C2=CC(c3ccco3)=NS(=O)(=O)N2C)cc(OC)c1OC | inactive
COC(=O)c1ccccc1NC(=O)c1cnn(-c2ccc(F)cc2)c1-n1cccc1 | inactive
COc1ccc(C)cc1NC(=O)C(=O)NCCc1sc(-c2cccc(C)c2)nc1C | inactive
Cc1ccccc1OCC(=O)Nc1c(C(=O)Nc2ccccc2F)oc2ccccc12 | inactive
O=C1CC(c2nnc(Cc3ccc(Cl)cc3)o2)CN1c1ccccc1 (configuration not stated) | inactive
CSc1ccc(C2c3c(oc4ccccc4c3=O)C(=O)N2CCCN2CCOCC2)cc1 (configuration not stated) | inactive
COc1ccc(NC(=O)C2CCCN(S(=O)(=O)c3cccc4nonc34)C2)cc1Cl (configuration not stated) | inactive
O=C(NCCCO)C(=O)Nc1c2c(nn1-c1ccccc1)CSC2 | inactive
Cc1cc2c(cc1S(=O)(=O)CCC(=O)Nc1ccc(OC(F)(F)F)cc1)OCC(=O)N2 | inactive
COc1ccccc1NC(=O)C1=C(C)Nc2ncnn2C1c1sccc1C (configuration not stated) | inactive
Cc1ccc2sc(N(Cc3cccnc3)C(=O)C3COc4ccccc4O3)nc2c1C (configuration not stated) | inactive
COC(=O)c1ccccc1NC(=O)c1ccc(COc2ccccc2Cl)o1 | inactive
CCCC(=O)Nc1c(O)c2ccccc2[nH]c1=O | inactive
CCOc1ccc(N(CC)S(=O)(=O)N2CCCC(C(=O)NCc3ccc(Cl)cc3)C2)cc1 (configuration not stated) | inactive

Compound | Potency
CC1CCN(S(=O)(=O)c2ccc3c(c2)N(CC(=O)NCc2ccccc2Cl)C(=O)CO3)CC1 | inactive
COc1ccc(-c2onc(C)c2C)cc1S(=O)(=O)NCc1cccs1 | inactive
COCCNC(=O)c1cc(-c2cccc(Cl)c2)on1 | inactive
Cc1ccc(C)c(NC(=O)C2CCCN(S(=O)(=O)c3cn(C)cn3)C2)c1 (configuration not stated) | inactive
CCCNC(=O)c1ccc2c(c1)ncn2-c1ccc(C)cc1C | inactive
CCOC(=O)c1c(C)[nH]c(C)c1S(=O)(=O)NCC(=O)NCc1cccc(C)c1 | inactive
Cc1ccc(NC(=O)Cn2nnc3sc4c(c3c2=O)CCC(C)C4)cc1 (configuration not stated) | inactive
Cc1cc(C)cc(NS(=O)(=O)c2ccc3[nH]cc(C(=O)N4CCCCC4)c(=O)c3c2)c1 | inactive
CCC1CN(S(=O)(=O)c2cc(-c3cc(C)no3)ccc2C)c2cc(C)ccc2O1 (configuration not stated) | inactive
CCN(CCCNC(=O)c1c(C)oc2ncn(CC(C)C)c(=O)c12)Cc1ccccc1 | inactive
CCc1ccccc1OCCSc1nc(-c2cccs2)nc2cc(=O)[nH]n12 | inactive
CCc1cc2c(cc3c(=O)n(CC(=O)N4CCN(c5cc(Cl)ccc5C)CC4)ncn32)s1 | inactive
Cc1ccc(CNC(=O)CSC2=Nc3ccccc3C3=NC(C)C(=O)N23)cc1 (configuration not stated) | inactive
CC(=O)Nc1ccc2nc(SCCOc3cc(C)cc(C)c3)sc2c1 | inactive
COc1cc(NC(=O)NCC2CCN(Cc3ccc(C)cc3)CC2)cc(OC)c1OC | inactive
Cn1c(=O)oc2cc(S(=O)(=O)CCC(=O)NCCc3ccc(Cl)cc3)ccc21 | inactive
Cc1ccc(CNS(=O)(=O)c2ccc(-c3cc(C(F)(F)F)on3)s2)cc1 | inactive
NC(=O)C1CCN(C(=O)c2cccc(NC(=O)c3nsc4ccccc34)c2)CC1 | inactive
Cc1ccc2ncc(C(=O)Nc3ccc(OC(F)(F)F)cc3)c(=O)n2c1 | inactive
CCCOc1ccc(CNC(=O)C2CCN(c3nn4c(=O)cc(C)nc4s3)CC2)cc1 | inactive
Cc1cc(OCC(=O)NCC2(N(C)C)CCCCC2)cc(C)c1Cl | inactive
Cc1cccc(NC(=O)CSc2nc3c(oc4ccccc43)c(=O)n2-c2ccc(F)cc2)c1 | inactive
CC1=C(c2ccc(C)c(C)c2)S(=O)(=O)NC1=NCc1ccccc1Cl | inactive
Cc1ccc(N(C)C(=O)C2CCN(S(=O)(=O)c3ccc4c(c3)CCCN4C(=O)C3CCC3)CC2)cc1 | inactive
COc1ccccc1Cc1nc2ccccc2nc1SCC(=O)N1CCCc2ccccc21 | inactive

Compound | Potency
COc1cccc(NC(=O)CN2C(=O)c3ccccc3Sc3ncccc32)c1 | inactive
COc1ccc(-c2nc3sc(CCNC(=O)C(C)(C)C)c(C)n3n2)cc1 | inactive
Cc1cc(C)cc(OCC(=O)Nc2c(C(=O)c3ccccc3)oc3ccccc23)c1 | inactive
Cc1cc2oc(C(=O)N(Cc3ccc(Cl)cc3)Cc3ccco3)c(C)c2cc1Cl | inactive
CCc1ccccc1NC(=O)c1ccc2c(c1)CCN2S(C)(=O)=O | inactive
CCOC(=O)c1cccc(NC(=O)Cn2cnc3nc4c(cc3c2=O)CCCC4)c1 | inactive
Cc1ccc(S(=O)(=O)n2nc(-c3ccc(Cl)cc3)nc2NCc2ccccc2)cc1 | inactive
O=C(COc1ccccc1F)OCc1cc(=O)n2nc(C3CCCCC3)sc2n1 | inactive
CCOc1ccccc1CNC(=O)c1cnc2c(-c3ccc(OCC)c(OCC)c3)c(C)nn2c1C | inactive
CCN1CCN(CCCNC(=O)c2cnn(-c3ccc(C)cc3C)c2C2CCN(C(=O)OC(C)(C)C)CC2)CC1 | inactive
CCCCOC(=O)CSc1ncnc2sc3c(c12)CCC(C)C3 (configuration not stated) | inactive
COc1ccc(CNc2nc(-c3ccc(Cl)cc3)cc(C(F)(F)F)n2)cc1 | inactive
COc1ccc(-n2c(C)nc3c(cnn3-c3ccc(F)cc3)c2=O)cc1 | inactive
COC(=O)c1c(NC(=O)c2cc(=O)c3c(C)cc(C)cc3o2)sc2c1CCCC2 | inactive
Cc1ccc(Cl)cc1N1CCN(C(=O)c2cn(C)c3ccc(S(=O)(=O)N(C)C4CCCCC4)cc3c2=O)CC1 | inactive
COc1cccc(CNC(=O)CCC(=O)N2CC3CCCN3c3ccccc32)c1 (configuration not stated) | inactive
COc1cc(NC(=O)Cn2nc(-c3ccc(C)c(C)c3)ccc2=O)cc(OC)c1 | inactive
O=C1Cc2cc(S(=O)(=O)Nc3ccc(OC(F)(F)F)cc3)cc3c2N1CCC3 | inactive
CN1C(=O)c2[nH]nc(-c3ccc(F)cc3)c2C1c1ccccn1 (configuration not stated) | inactive
Cc1nc2nc(SCC(=O)N(Cc3ccccc3)C(C)C)nn2c(C)c1Cc1ccccc1Cl | inactive
Cc1ccc(Cn2c(CCCNC(=O)C3CCCCC3)nc3ccccc32)cc1 | inactive
COc1ccc(Cl)cc1NC(=O)CSc1nc2ccccc2c2nc(-c3ccccc3)nn12 | inactive
